Assay results: PubChem BioAssay (NCI)
About 83,000 compounds went through this panel and 20% of them were active in at least one assay; those are over-represented in the sample as a whole.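 Compound tested at a single concentration for 48 hours in 96-well plates; a percent growth value below 10 was scored as active.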 Unmarked numbers belong to inactive results. Calls of active or inactive are those of the source.

What follows are compounds tested on NCI-H23 lung (assay: NCI-60 one-dose screen, 48 h (100 = growth as untreated, 0 = no growth, -100 = all killed)). Details: 10 µM unless noted.

Compound | growth
O=C1c2ccccc2C(=O)c2c(N=Nc3[nH]c(=S)[nH]c3O)cccc21 | 41.7%
Cn1c(NCCc2ccc(O)c(O)c2)nc2c1c(=O)n(Cc1ccc(Br)cc1)c(=O)n2C | 86.4%
Cc1ccc(/C=C2\SC(=S)N(CC(=O)NCCCN3CCOCC3)C2=O)cc1 | 99.6%
Cc1ccc(C2Oc3ccccc3C3CC(c4cccs4)=NN32)cc1 (centres undefined) | 93.4%
C=CC(=O)Nc1cccc(-c2nc(SC)nc(NCCc3ccc(OC)c(OC)c3)c2C#N)c1 | 47.6%
Cc1nc(/N=C(\N)NC(=O)Nc2cccc([N+](=O)[O-])c2)sc1C | 81.8%
COc1ccc(-n2nc(C)c3c(Nc4ccc(NC(=O)Nc5ccc(Cl)c(C(F)(F)F)c5)cc4)ncnc32)cc1 | -7.74% (active)
O=C(/C=C/c1cccc([N+](=O)[O-])c1)c1ccc(O)c(CN2CCN(c3cc4c(cc3F)c(=O)c(C(=O)O)cn4C3CC3)CC2)c1 | 37.3%
CCC([N+](=O)[O-])S(=O)(=O)c1ccc(C)cc1 (centres undefined) | 93.2%
Cc1cn2c(/C=C3/C(=O)Nc4c3ccc3ccccc43)c(C(F)(F)F)nc2s1 | 39.5%
O=C1c2cc3c(cc2-c2c1c1ccc(F)cc1c(=O)n2C[C@H](O)[C@@H](O)[C@H](O)CO)OCO3 | -31.9% (active)
O=C(Nc1cccc2[nH]c(C(F)(F)F)nc12)c1ccc(-n2cnnn2)cc1 | 82.1%
Fc1ccc(CNc2cccc3[nH]c(C(F)(F)F)nc23)cc1 | 99.1%
O=C1c2cc3c(cc2-c2c1c1ccc(F)cc1c(=O)n2CCCNCCO)OCO3 | -57.3% (active)
N#CN1CC[C@H](C(=O)Nc2cc3cc(C(N)=O)ccc3cn2)C1 | -8.58% (active)

The compounds below were run on NCI-H226 lung in the same assay as above. Details: 10 µM unless noted.

Compound | growth
COc1cccc(/C=C2\Oc3cc(OCCN4CCCC4)ccc3C2=O)c1 | 99.2%
COc1ccc(-c2nc3ccc(-c4nc5ccc(N6CCN(c7ccncc7)CC6)cc5[nH]4)cc3[nH]2)cc1OC | 46%
Cc1ccc(C2=NN3C(C2)c2cc(Br)ccc2OC32CCN(Cc3ccccc3)CC2)o1 (centres undefined) | 86.9%
COc1cc2c(cc1-c1c(C)noc1C)ncc1nc(-c3ccccn3)n([C@H](C)COC(F)F)c12 | 57.8%
Cc1oc(-c2ccc(Cl)cc2Cl)cc1C(=O)Nc1nccs1 | 62.6%
COc1ccc2c(c1)c(-c1nonc1-c1cn(C)c3ccccc13)cn2C | 27.3%
COC(=O)c1ccc(NC(=O)c2ccc(-c3cccc([N+](=O)[O-])c3)o2)cc1 | 73.9%
COc1cccc(C2=NN3C(C2)c2cc(Br)cc(OC)c2OC32CCN(Cc3ccccc3)CC2)c1 (centres undefined) | 85.3%
O=C1c2cc3c(cc2-c2c1c1cc(F)c(F)cc1c(=O)n2CCCn1ccnc1)OCO3 | -59.4% (active)
Cc1ccc2c(C(C[N+](=O)[O-])c3ccccc3F)c(-c3ccccc3)[nH]c2c1 (centres undefined) | 58.6%
Cc1ccccc1COc1ccc(-c2onc(C)c2-c2ccc(Cl)cc2)cc1 | 57.2%
COC[C@H](C)n1c(C2CCOCC2)nc2cnc3cc(-c4c(C)noc4C)c(OC)cc3c21 | 67%
C#CCOc1ccc2ncnc(NCc3cccc(NC(=O)CCl)c3)c2c1 | 25.3% [8.25 µM]
COc1cc(-c2nn(C)nc2-c2cc3ccccc3s2)cc(OC)c1OC | 55.5%
O=C1NC(=S)N[C@H]1CC(=O)n1cnc2ccccc21 | 93.6%
O=S(=O)(Nc1ccc(I)cc1F)c1ccc(-c2cnc(C3CC3)o2)cc1 | 80.2%
CC[C@@H](C(=O)[C@@H](C)[C@@H](O)[C@H](C)[C@@H]1O[C@@H]([C@@H](CC)C(=O)O)CC[C@@H]1C)[C@H]1OC2(C=C[C@@H](O)[C@]3(CC[C@@](C)([C@H]4CC[C@](O)(CC)[C@H](C)O4)O3)O2)[C@H](C)C[C@@H]1C (some centres undefined) | 14.1%
CCOC(=O)c1csc(NC(=O)COc2cccc(/C=C3\CSc4ccccc4C3=O)c2)n1 | 98.1%
CN1CCN(c2ccc3nc(-c4ccc(OCCCCN5CCN(CCCCN6C(=O)c7cccc8cccc(c78)C6=O)CC5)cc4)[nH]c3c2)CC1 | 86.6%
Cc1ncc(C(=O)Nc2ccc(CN3CCN(C)CC3)c(C(F)(F)F)c2)cc1C#Cc1cnc2cccnn12 | -56.8% (active)

Compound | growth
Cc1nc2c3c(-c4ccccc4)c(-c4ccccc4)oc3ncn2n1 | 92.2%
O=C(N/N=C/c1ccccc1O)c1ccccc1Nc1ccnc(C(F)(F)F)c1 | -11.7% (active)
COC(=O)[C@]12CCC(C)(C)C[C@H]1[C@H]1C(=O)C[C@@H]3[C@@]4(C)c5c([nH]c6ccccc6c5=O)C(C)(C)[C@@H]4CC[C@@]3(C)[C@]1(C)CC2 | 65.7%
COc1ccc(-c2n[nH]nc2-c2csc3ccccc23)cc1OC | 67.2%
O=C1c2ccccc2C(=O)c2c(N=Nc3[nH]c(=S)[nH]c3O)cccc21 | 28.3%
Cn1c(NCCc2ccc(O)c(O)c2)nc2c1c(=O)n(Cc1ccc(Br)cc1)c(=O)n2C | 84.1%
Cc1ccc(/C=C2\SC(=S)N(CC(=O)NCCCN3CCOCC3)C2=O)cc1 | 91%
Cc1ccc(C2Oc3ccccc3C3CC(c4cccs4)=NN32)cc1 (centres undefined) | 84.7%
C=CC(=O)Nc1cccc(-c2nc(SC)nc(NCCc3ccc(OC)c(OC)c3)c2C#N)c1 | 40.8%
Cc1nc(/N=C(\N)NC(=O)Nc2cccc([N+](=O)[O-])c2)sc1C | 90.5%
COc1ccc(-n2nc(C)c3c(Nc4ccc(NC(=O)Nc5ccc(Cl)c(C(F)(F)F)c5)cc4)ncnc32)cc1 | 10.7%
O=C(/C=C/c1cccc([N+](=O)[O-])c1)c1ccc(O)c(CN2CCN(c3cc4c(cc3F)c(=O)c(C(=O)O)cn4C3CC3)CC2)c1 | 60.8%
CCC([N+](=O)[O-])S(=O)(=O)c1ccc(C)cc1 (centres undefined) | 102%
Cc1cn2c(/C=C3/C(=O)Nc4c3ccc3ccccc43)c(C(F)(F)F)nc2s1 | 53.5%
O=C1c2cc3c(cc2-c2c1c1ccc(F)cc1c(=O)n2C[C@H](O)[C@@H](O)[C@H](O)CO)OCO3 | -17.4% (active)
O=C(Nc1cccc2[nH]c(C(F)(F)F)nc12)c1ccc(-n2cnnn2)cc1 | 92.2%
Fc1ccc(CNc2cccc3[nH]c(C(F)(F)F)nc23)cc1 | 93.1%
O=C1c2cc3c(cc2-c2c1c1ccc(F)cc1c(=O)n2CCCNCCO)OCO3 | -60.1% (active)
N#CN1CC[C@H](C(=O)Nc2cc3cc(C(N)=O)ccc3cn2)C1 | -10% (active)
